From PubChem BioAssay
The list is not random: actives were taken first. Their share in the collection is about 2.9%.
TAG inh – triacylglycerol accumulation inhibition; hit rate 0.66% among 230,000; H9c2 cells, Nile Red lipid (TAG) fluorescence; cells loaded with 200 µM oleic acid; inhibition, % at 12.5 µM; AID 651582;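 active = pattern-corrected inhibition of lipid staining of at least 50% with the nuclear-stain viability signal not falling by more than 50%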;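 note: 0% = DMSO wells and 100% = triacsin C control wells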
H9c2 protect – protects H9c2 cardiomyocytes from peroxide injury; H2O2 injury protection, ATPLite, 2 h; hit rate 0.63% among 360,000; AID 588492; protection from H2O2 cell death, % at 20 µM;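 active = compounds giving at least 50% protection of heart cells from peroxide-induced death in the single-dose screen, raw or plate-pattern-corrected value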;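 note: 0% = DMSO wells with peroxide and 100% = DMSO wells without peroxide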
APOBEC3G inh – blocks human APOBEC3G single-stranded DNA deamination. Q9HC16. recombinant A3G, ssDNA deamination FAM/TAMRA fluorescence. inhibition, % at 20 µM. hit rate 0.28% among 330,000. AID 493012;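 active = inhibition of at least 40% at 20 µM, with no more than 30% in the related APOBEC3A deaminase screen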;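 note: plate controls were DMSO wells with A3G for no effect and wells lacking A3G enzyme for full effect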
Target sequence (Q9HC16 whole entry, looked up): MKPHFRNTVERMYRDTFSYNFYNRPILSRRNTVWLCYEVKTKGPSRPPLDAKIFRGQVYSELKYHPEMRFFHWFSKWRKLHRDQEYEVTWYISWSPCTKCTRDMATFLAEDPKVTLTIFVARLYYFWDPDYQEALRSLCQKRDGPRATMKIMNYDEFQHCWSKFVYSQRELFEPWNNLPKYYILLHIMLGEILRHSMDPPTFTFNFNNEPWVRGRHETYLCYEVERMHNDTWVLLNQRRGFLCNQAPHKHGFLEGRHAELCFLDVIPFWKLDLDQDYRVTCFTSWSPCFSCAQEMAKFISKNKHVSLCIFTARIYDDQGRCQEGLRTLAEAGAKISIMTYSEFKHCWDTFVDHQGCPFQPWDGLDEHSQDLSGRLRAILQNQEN
A3A deaminase – inhibitors of human APOBEC3A DNA deaminase | AID 493011 | P31941 | recombinant A3A, FAM/TAMRA ssDNA deamination fluorescence | inhibition, % at 20 µM | hit rate 0.41% among 330,000;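 active = at least 40% inhibition at 20 µM here, with at most 30% in a related deaminase screen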;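 note: plate controls were A3A with DMSO for no effect and wells lacking A3A enzyme for full effect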
Target sequence (P31941 whole entry, looked up): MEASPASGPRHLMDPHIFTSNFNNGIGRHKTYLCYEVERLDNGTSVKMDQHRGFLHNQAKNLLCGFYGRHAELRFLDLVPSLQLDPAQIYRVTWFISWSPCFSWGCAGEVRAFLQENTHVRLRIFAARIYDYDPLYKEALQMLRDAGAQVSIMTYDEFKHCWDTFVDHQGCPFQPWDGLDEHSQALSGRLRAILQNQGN
NadD block – inhibitors of Staphylococcus aureus NadD; purified NadD enzyme, colorimetric absorbance read-out; inhibition, % at 20 µM; hit rate 0.78% among 360,000; in the data active = inhibition above about 26%
PfGluPho inh – PfG6PD (Plasmodium falciparum) enzyme inhibition; PfGluPho enzyme, NADPH resazurin-diaphorase fluorescence; inhibition, % at 20 µM; hit rate 0.78% among 350,000; AID 504690;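 active = inhibition reaching at least a set limit at 20 µM in the primary screen, cut at about 59% in these data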;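 note: 0% = DMSO wells with substrate and 100% = DMSO wells lacking glucose-6-phosphate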
TAG conf – triacylglycerol accumulation inhibition, confirmation. shares compounds with TAG inh. H9c2 lipid accumulation, Nile Red fluorescence; cells loaded with 200 µM oleic acid. inhibition, % at 12.5 µM. hit rate 71% among 990. AID 651629;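 active = mean inhibition across replicates of 40% or more; inactive = mean inhibition below 40%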;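 note: plate controls were DMSO only wells for no effect and Triacsin C treated wells for full effect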
* = called active by the depositor; . = not tested or not shown.

SMILES	TAG inh	H9c2 protect	APOBEC3G inh	A3A deaminase	NadD block	PfGluPho inh	TAG conf
CC(C)(C)NC(=O)COC(=O)c1ccccc1OCC(=O)Nc1ccc(Br)cc1	-16.2	-9.6	-7.9	-5.4	-10.4	13.8	.
Clc1cccc(Nc2nc(-c3ccncc3)cs2)c1	80.7*	-16.5	-6.6	2.5	0.3	39.4	59.4*
COc1cccc(CN(C)C(=O)c2cc(S(=O)(=O)NC3CCCCC3)ccc2C)c1OC	-2.5	-3.2	-4.8	-1.7	-5.3	-4.0	.
COc1cc(/C=N/Nc2ccccn2)ccc1O	17.3	-9.4	-5.1	-1.4	-2.9	14.2	.
O=C(COC(=O)c1ccc(O)cc1)NC1CCCCCC1	-3.8	4.7	-6.1	-0.8	0.4	2.1	.
COC(=O)C1=C(c2ccc(OC)cc2)OC(=O)C1(C)C	60.5*	20.5	-10.8	-0.7	-4.6	-10.5	-3.2
C[C@@H]1CN([C@H](C)CO)C(=O)c2c(c3ccccc3n2C)-c2ccccc2CO[C@H]1CN(C)Cc1ccc(Oc2ccccc2)cc1	59.1*	-15.5	.	.	0.0	22.1	73.7*
O=C(Nc1ccc([N+](=O)[O-])cn1)c1cc(-c2cccc(Cl)c2)nc2ccccc12	67.6*	-2.4	-0.5	0.4	11.5	0.6	52.5*
COC(=O)C1=C(C)N(Cc2ccccc2)C(=NCc2ccccc2)N[C@H]1c1ccccc1	104.8*	-13.8	3.7	32.4	-6.7	1.6	53.4*
CCOC(=O)c1cnc2ccc(OCC)cc2c1N1CCN(c2ccccc2)CC1	52.8*	-13.8	-3.3	-3.1	0.2	16.1	38.8
COc1ccc(N2CCN(CC(=O)c3c(C)n(C)c4ccc(OC)cc34)CC2)cc1	54.8*	3.2	3.9	1.0	-1.6	18.6	-92.4
CCc1ccc(OCC(=O)N/N=C/c2cc([N+](=O)[O-])ccc2N2CCCCCC2)cc1	.	-7.6	-7.4	-4.6	23.6	15.5	.
CNC(=O)c1ccc(-c2sc3nc(N4CCOCC4)c4c(c3c2N)CCCC4)o1	50.7*	80.0*	-2.6	-2.1	4.5	-3.9	74.1*
CC(=O)c1cnn(-c2c(Cl)cc(Cl)cc2Cl)c1C	-0.5	-2.5	0.4	0.9	-8.7	8.4	.
NC(=O)c1cccc(N=Cc2cc(Cl)cc(Cl)c2O)c1	21.5	47.5	.	.	2.4	18.5	.
Cc1ccc(S(=O)(=O)N2CCN(C(=O)COC(=O)c3cncc(Br)c3)CC2)c(C)c1	-16.2	1.9	11.9	3.0	0.5	-4.5	.
CCCn1c(=O)n(CC(=O)NCC2CCCO2)c(=O)c2c3c(sc21)COC(C)(C)C3 (stereo unspecified)	.	3.8	1.7	-1.2	-0.1	-3.9	.
CCC(c1nnnn1C(C)(C)CC)N(CCCO)Cc1cc2cc(C)cc(C)c2[nH]c1=O (stereo unspecified)	16.8	34.9	.	.	-0.4	19.3	.
COCc1cc(C)nc(SCc2ccccc2)c1C#N	-38.7	-0.9	-4.6	-7.3	1.4	4.4	.
CC1=C(C#N)C(=O)NC(=O)/C1=C\c1ccc(-c2ccc(C)cc2[N+](=O)[O-])o1	.	1.6	.	.	4.1	27.0	.
C=CCn1cnc2c(c1=O)c1nc3ccccc3nc1n2/N=C/c1cc(OC)c(OC)c(OC)c1	78.6*	64.9*	6.1	0.2	-11.1	-0.5	37.5
COc1cc(CC(=O)OCC(=O)c2ccc3c(c2)OCCO3)cc(OC)c1OC	67.9*	-0.7	1.7	2.3	-7.7	-12.3	49.1*
CCN(CC)CCn1c(O)c(N=O)c2ccccc21	.	2.0	-3.0	-1.1	-0.6	-2.0	.
C=CCC[C@H](Cc1ccc(F)cc1)C(=O)OC[C@@H](NC(=O)[C@@H](CC=C)CC(=O)N(CCO)Cc1ccccc1)C(C)(C)C	87.3*	-5.7	-10.1	-1.8	6.2	18.8	92.6*
Cc1cccc(Oc2nc(-c3ccccn3)nc3ccccc23)c1	65.7*	-3.4	-2.3	-3.1	8.6	-7.8	45.7*
SMILES	TAG inh	H9c2 protect	APOBEC3G inh	A3A deaminase	NadD block	PfGluPho inh	TAG conf
Cc1c(C(=O)NCCC2=CCCCC2)oc2ccc(S(=O)(=O)N3CCC4(CC3)OCCO4)cc12	52.2*	27.6	-1.7	1.0	-1.9	-3.6	33.2
CCN(CC)CCNc1ncnc2c1sc1nc(N3CCCC3)c3c(c12)CC(C)(C)OC3	56.0*	-9.4	-10.9	-2.6	-12.5	11.0	45.5*
O=C(NCCNC(=O)c1cccnc1)c1ccc(Br)cc1	.	-2.3	-4.7	0.1	2.8	-2.4	.
CC(C)c1ccc2c(c1)C(c1ccc(N3CCOCC3)cc1)=NNC(c1cccs1)=N2	52.3*	8.3	-2.9	-0.9	28.9	13.1	28.9
COc1cccc(Cn2c3ccc(NC(=O)CCc4ccc(F)cc4)cc3c(=O)n2C)c1	51.7*	-1.8	.	.	-4.2	.	69.0*
CC(C)(C)OC(=O)N1CCC(CC2CC(c3ccc(Cl)cc3)=NO2)(C(=O)NCC2CCCCC2)CC1 (stereo unspecified)	66.6*	-10.7	-12.1	-6.9	4.9	-35.8	18.4
O=C1CC(N(CCc2ccccc2)C(=S)Nc2ccccc2)C(=O)N1c1ccc(Br)cc1 (stereo unspecified)	.	-20.3	-7.6	1.0	2.9	8.5	.
CNC(=O)c1ccc(-c2sc3nc(N4CCOCC4)c4c(c3c2N)CC(C)(C)OC4)o1	51.7*	96.9*	3.0	1.9	0.3	16.7	66.5*
CCCCCCSc1cc(-c2nc3ccc(Cl)cn3c2NC2CCCCC2)ccc1OC	65.9*	-11.4	-7.8	-4.5	12.3	8.5	44.0*
O=C(Nc1ccc(Oc2ccccc2)cc1)c1csc(COCCO)n1	-2.2	-28.2	.	.	-3.6	.	.
Cc1cc(C)nc(N/N=C/c2ccccc2)n1	.	7.0	-10.1	-0.2	-3.1	-10.3	.
Cc1ccc(S(=O)(=O)N(Cc2ccccc2)Cc2ccco2)cc1	-4.6	-28.2	-5.1	-2.2	-2.4	41.0	.
Brc1ccc(C2=Nn3c(nnc3-c3n[nH]c4c3CCC4)SC2)cc1	81.2*	5.6	-5.0	-2.6	20.2	-16.8	84.6*
Cc1c(NS(=O)(=O)c2cccc(C(=O)NCc3cccc(Cl)c3)c2)c(=O)n(-c2ccccc2)n1C	-3.5	-3.8	.	.	6.8	1.5	.
Cn1cc(/C=N/n2cnc3scc(-c4ccc(Cl)cc4)c3c2=O)c2ccccc21	60.5*	0.9	-3.6	-1.8	13.5	-5.1	69.4*
COCCNC(=O)C1(C)CCCN(C(=O)c2cccc(OC(F)(F)F)c2)C1 (stereo unspecified)	-0.4	5.7	.	.	3.9	.	.
C/C(=N\Nc1ccc(S(=O)(=O)Nc2ccc(Cl)cc2)cc1[N+](=O)[O-])c1ccc(N2CCOCC2)cc1	.	-8.5	-6.1	-0.1	18.7	3.9	.
CCN(CC)c1ccc(/C=N/Nc2nc(C)cc(C)n2)cc1	51.5*	-3.9	-5.8	-5.4	-3.9	9.1	30.0
